Screening results as filed in PubChem BioAssay.
The list is not random: actives were taken first. Their share in the collection is about 19%.
HT1080NT lethal = qHTS for induction of synthetic lethality in tumor cells producing 2HG: qHTS for the HT-1080-NT fibrosarcoma cell line; HT-1080-NT fibrosarcoma viability, CellTiter-Glo ATP luminescence, 48 h; Potency, µM (top dose mostly 46.1 µM), usual class: cytotoxic; hit rate 1.6% among 360,000; AID 686970, 2013;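 further: NT is the 2HG producing partner of a matched IDH1 knockdown line; nearly all actives have a fitted effect of over 55% in size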
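750 cells/well, RPMI + 5% FBS; 2 h settle, compound pin-transfer, 48 h at 37 degrees C. CellTiter-Glo 10 min RT, luminescence. Normalized to DMSO and media-only wells.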
HT1080 IDH1KD tx = qHTS for induction of synthetic lethality in tumor cells producing 2HG: qHTS for the HT-1080-IDH1KD cell line. HT-1080 IDH1 knockdown viability, ATP luminescence, 48 h. Potency, µM (titrated, usually from 46.1 µM), actives largely listed as cytotoxic. hit rate 2% among 360,000. AID 686971, 2013
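% activity derives from luminescence (CellTiter-Glo), normalised to DMSO and no-cell wells. HT-1080-IDH1KD cells, 750/well, had 48 h compound exposure at 37 °C.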
DT40 TDP1 no CPT = qHTS for Inhibitors of human tyrosyl-DNA phosphodiesterase 1 (TDP1): qHTS in cells in absence of CPT | AID 686978, 2013 | Potency, µM (doses to about 46.2 µM), actives largely listed as inhibitors | DT40 Tdp1-/- hTDP1 cells, no CPT, ATP luminescence, 48 h | hit rate 15% among 420,000; further: nearly all actives have a fitted effect of over 55% in size
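Growth of hTDP1-complemented DT40 Tdp1-knockout cells is measured by ATP luminescence after at least 48 hr compound exposure at 37 °C, with DMSO substituting for the 20 nM CPT used in the parallel screen.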
IL-1B inflam inh = qHTS for Inhibitors of Inflammasome Signaling: IL-1-beta AlphaLISA Primary Screen; activity change, % at 57.5 µM; AID 743279, 2014; hit rate 4.7% among 360,000; THP-1 LPS/ATP IL-1B secretion, AlphaLISA, 16 h; stronger effect = lower value; in the data active means activity change below about -50%; inconclusive means mostly about -30% to -49%
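Secreted IL-1B measured by AlphaLISA bead assay after 16 h compound exposure of THP-1 cells; compounds (final up to 57.5 uM) added 1 h before LPS (250 ng/mL) and ATP (1.25 mM) stimulation; lower signal means less secretion.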
TDP1 cell CPT = qHTS for Inhibitors of human tyrosyl-DNA phosphodiesterase 1 (TDP1): qHTS in cells in presence of CPT | AID 686979, 2013 | Potency, µM (series often up to 46.2 µM), actives largely listed as inhibitors | hit rate 12% among 420,000 | chicken DT40 Tdp1-/-;hTDP1 cells + 20 nM CPT, ATP luminescence, 48 h; further: nearly all actives have a fitted effect of over 55% in size
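Chicken DT40 Tdp1-/- cells complemented with human TDP1, 400 cells/well, exposed to compounds plus 20 nM camptothecin for at least 48 h at 37 C; viability read as ATP content by CellTiter-Glo luminescence.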
Each line names hits and unclear results; the compound was inactive in the other large screens; ! = a repeat was not active. Unless noted, the call rests on the fitted dose curve; in most records, active means well fitted curve in the direction sought with a large enough effect; inconclusive means small, poorly fitted or top-dose-only effect, or another doubt; inactive means no such curve, though single readings can be large; an effect the other way counts as inactive or inconclusive.

S=c1[nH]ncn1/N=C/c1ccc(Br)cc1	TDP1 cell CPT inconclusive
COc1ccc2ccc(=O)oc2c1CC(=O)C(C)C	none
Cc1ccc(S(=O)(=O)NCc2ccccc2)cc1C(=O)NC1CCC(C)CC1 (stereo unspecified)	DT40 TDP1 no CPT inconclusive, TDP1 cell CPT inconclusive
CCOc1ccc(-c2nnc(NC(=O)Cc3cc(OC)c(OC)c(OC)c3)o2)cc1	none
Cc1onc(-c2ccccc2Cl)c1C(=O)O/N=C(\N)c1cccc([N+](=O)[O-])c1	HT1080NT lethal inconclusive, HT1080 IDH1KD tx inconclusive, DT40 TDP1 no CPT 23µM, IL-1B inflam inh -62, TDP1 cell CPT 23µM
O=C(Nc1ccc(Cl)cc1)c1ccc2c(c1)N(Cc1ccccc1)CCS2	DT40 TDP1 no CPT inconclusive, TDP1 cell CPT 15µM (no result: HT1080NT lethal, HT1080 IDH1KD tx, IL-1B inflam inh)
CC(=O)N1c2c(cc(Br)cc2S(=O)(=O)Nc2c(C)n(C)n(-c3ccccc3)c2=O)CC1C (stereo unspecified)	none
COc1ccc(NC(=O)C2(C)Cc3c(-c4ccc5c(c4)OCO5)ccnc3O2)cc1 (stereo unspecified)	HT1080NT lethal inconclusive, HT1080 IDH1KD tx inconclusive, DT40 TDP1 no CPT 2.9µM, TDP1 cell CPT 4.1µM
CC(=O)Nc1ccc(NC(=O)C2(C)Cc3c(-c4cccc(C(N)=O)c4)ccnc3O2)cc1 (stereo unspecified)	HT1080NT lethal inconclusive
COCC1=C(C(=O)OC(C)OC(=O)OC(C)C)N2C(=O)[C@@H](NC(=O)/C(=N\OC)c3csc(N)n3)[C@H]2SC1 (stereo partly specified)	DT40 TDP1 no CPT 1.3µM!, TDP1 cell CPT 3.3µM!
COC(=O)Cc1ccc(NC(=O)c2ccccc2Br)cc1	none
Cc1nc2ccccc2c2oc(C(=O)NCC3COc4ccccc4O3)cc12 (stereo unspecified)	DT40 TDP1 no CPT 12µM, TDP1 cell CPT 21µM
COc1ccc(N(CC(=O)Nc2cccc(C)c2)S(=O)(=O)c2c(C)noc2C)cc1	DT40 TDP1 no CPT 2.9µM, TDP1 cell CPT inconclusive
Cc1noc(C)c1COc1ccc(C(=O)OCC(=O)NC2CCCCC2C)cc1 (stereo unspecified)	DT40 TDP1 no CPT inconclusive
CCN(C(=O)CN1C(=O)NC(c2ccccc2)(c2ccc(C)c(C)c2)C1=O)C1CCCCC1 (stereo unspecified)	HT1080NT lethal inconclusive, HT1080 IDH1KD tx inconclusive, DT40 TDP1 no CPT inconclusive, TDP1 cell CPT 16µM
Cc1nc(N2CCN(c3ccccc3O)CC2)c2c(-c3ccccc3)csc2n1	HT1080 IDH1KD tx inconclusive, DT40 TDP1 no CPT 16.4µM, IL-1B inflam inh -61.5, TDP1 cell CPT inconclusive
NC(=O)N1N=C2/C(=C/c3ccccc3)CCCC2C1c1ccccc1 (stereo unspecified)	HT1080NT lethal inconclusive, DT40 TDP1 no CPT inconclusive, IL-1B inflam inh -57
O=C(NCCCc1nc2ccccc2n1CCCCOc1ccccc1)C1CCCCC1	DT40 TDP1 no CPT 13µM, TDP1 cell CPT inconclusive (no result: HT1080NT lethal, HT1080 IDH1KD tx, IL-1B inflam inh)
O=C(CCc1ccccc1)Nc1ccncc1	none
CCOC(=O)C1=C(c2ccccc2)OC(N)=C(C#N)C1C1CCCCC1 (stereo unspecified)	DT40 TDP1 no CPT inconclusive, TDP1 cell CPT inconclusive
COc1ccc(C=CC(=O)c2ccc(OC)c(OC)c2)cc1O	HT1080 IDH1KD tx 21µM, DT40 TDP1 no CPT 18µM, IL-1B inflam inh -65, TDP1 cell CPT 15µM
COC(=O)c1cc(OC)c(OC)cc1NCC(=O)Nc1ccc(C)cc1	IL-1B inflam inh -52
Cc1ccc(NC(=O)c2ccc(OCC3CCCO3)cc2)cc1 (stereo unspecified)	DT40 TDP1 no CPT inconclusive, TDP1 cell CPT inconclusive
Cc1cc2ccc(=O)oc2cc1OC[C@@H](O)C(C)(C)O	none (no result: HT1080NT lethal, HT1080 IDH1KD tx, IL-1B inflam inh)
Cc1cccc(N(Cc2ccccc2)C(=O)Cc2ccc(S(=O)(=O)N3CCOCC3)s2)c1	DT40 TDP1 no CPT 23µM, TDP1 cell CPT inconclusive
Cc1ccn2c(=O)cc(CSc3nnc(C)s3)nc2c1	none (no result: HT1080NT lethal, HT1080 IDH1KD tx, IL-1B inflam inh)
O=C(c1cn(-c2ccccc2)nc1-c1cccs1)N1CCN(c2ccccn2)CC1	DT40 TDP1 no CPT 21µM, TDP1 cell CPT inconclusive
Cc1ccc(-c2c[n+](CC(=O)Nc3cc(=O)n(C)c(=O)n3C)c3n2CCC3)cc1	DT40 TDP1 no CPT 15µM, TDP1 cell CPT inconclusive
Cc1noc(/C=C/N(C)C)c1S(=O)(=O)N1CCC(C(=O)Nc2ccc(Cl)cc2)CC1	TDP1 cell CPT inconclusive
Cc1cc([N+](=O)[O-])nn1CCCC(=O)Nc1cc(Oc2ccccc2)cc([N+](=O)[O-])c1	DT40 TDP1 no CPT 20.6µM, TDP1 cell CPT 16.4µM
CCOC(=O)c1ccc(NS(=O)(=O)c2cc(Br)cc3c2N(C(C)=O)C(C)C3)cc1 (stereo unspecified)	DT40 TDP1 no CPT 8.2µM, TDP1 cell CPT 9.2µM (no result: HT1080NT lethal, HT1080 IDH1KD tx, IL-1B inflam inh)
CCCC[C@@H]1C[C@H]1[C@@H](NC(=O)c1cccs1)c1ccc(Cl)cc1	HT1080NT lethal inconclusive, HT1080 IDH1KD tx inconclusive, DT40 TDP1 no CPT 15µM, TDP1 cell CPT 29µM
CCSC(=O)N=Nc1ccc(O)cc1	HT1080NT lethal inconclusive, DT40 TDP1 no CPT 12µM, TDP1 cell CPT 15µM
COc1ccc(OC)c(NC(=O)c2c(NC(=O)CCC(=O)O)sc3c2CCCCC3)c1	DT40 TDP1 no CPT inconclusive, TDP1 cell CPT inconclusive
CCOC(=O)[C@]12CCCC=C1N(Cc1cccc3ccccc13)C(=O)[C@H](CC(=O)N1CCN(C(=O)C3CC3)CC1)C2	DT40 TDP1 no CPT 21µM, TDP1 cell CPT inconclusive
O=C(/C=C/c1ccc([N+](=O)[O-])cc1)NCc1ccccn1	TDP1 cell CPT inconclusive
NC(=O)c1ccccc1NC(=O)COc1ccc2c(c1)OCO2	DT40 TDP1 no CPT inconclusive
CCOc1ccc(NC(=O)Nc2ccc3nsnc3c2)cc1	DT40 TDP1 no CPT inconclusive, IL-1B inflam inh inconclusive, TDP1 cell CPT inconclusive
COc1ccc(C(=O)NC23CC4CC(CC(C4)C2)C3)cc1	none
COC(=O)c1cccc(C(=O)NCc2nc(-c3ccccc3NC(C)=O)oc2C)c1	none (no result: HT1080NT lethal, HT1080 IDH1KD tx, IL-1B inflam inh)
Cn1c(SCC(=O)NCc2ccc(F)cc2)ncc(C(=O)Nc2ccccc2)c1=O	DT40 TDP1 no CPT inconclusive, TDP1 cell CPT inconclusive
CC1(C)CC(C(=O)N2CCOc3ccc(CN4CCN(Cc5ccccn5)CC4)cc3C2)CCO1 (stereo unspecified)	none (no result: HT1080NT lethal, HT1080 IDH1KD tx, IL-1B inflam inh)
COC(=O)N[C@@H]1C[C@H]2[C@@H]3CC[C@H]4C[C@@H](OC)CC[C@]4(C)[C@H]3CC[C@@]12C	HT1080 IDH1KD tx inconclusive, DT40 TDP1 no CPT 15µM, TDP1 cell CPT 13µM
